Experimental data published in ChEMBL document CHEMBL1157539, “Thousands of chemical starting points for antimalarial lead identification” (Nature, 2010).

How the values were obtained:
Assay type in all cases: functional
[1] = test system: Plasmodium falciparum; assay: GSK_TCMDC: Inhibition of Plasmodium falciparum 3D7 in whole red blood cells, using parasite LDH activity as an index of growth. Test compounds present at 2uM
[2] = test system: Plasmodium falciparum; assay: GSK_TCMDC: Inhibition of Plasmodium falciparum Dd2 in whole red blood cells, using parasite LDH activity as an index of growth. Test compounds present at 2uM
[3] = test system: HepG2; assay: GSK_TCMDC: Percent inhibition of human HepG2 cell line. Test compounds present at 10uM.

Compound	Inhibition [1]	Inhibition [2]	Inhibition [3]
Cc1nnc2c(NC(=O)NC3CCCC3)cc3cc(-c4ccc(CN5CCCCC5)cc4)ccc3n12	99%	93%	100%
O=C(NC1CCN(c2ccnc3ccccc23)C1)c1ccc(OC(F)(F)F)cc1.O=C(O)C(F)(F)F (centres undefined)	89%	68%	35%
COc1cc(NC(=O)/C=C/c2ccccc2Cl)cc(OCCN2CCC(O)(c3ccccc3)CC2)c1.O=C(O)C(=O)O	100%	46%	48%
COc1cccc2c1CCN(CCN1CCC(CNC(=O)c3ccc(-c4ccc(C#N)cc4)cc3)CC1)C2	99%	98%	57%
COc1c(C)cc(I)cc1CNCCCNc1cc(=O)c2ccccc2[nH]1	84%	0%	0%
CC1CCN(c2nc(C(=O)Nc3cccc4c3CCCC4)c(C(C)C)s2)CC1.O=C(O)C(F)(F)F	96%	49%	14%
COc1ccc(-c2ccc(NC(=O)c3ccc(C#N)cc3)cc2)cc1CN1CCCN(C)CC1.O=C(O)C(F)(F)F	99%	75%	27%
CN1CCN(c2ccc(Nc3nccc(-c4cnn5ncccc45)n3)cc2Cl)CC1	95%	92%	65%
Cc1ccccc1C1CCN(C2CCC(NC(=O)/C=C/c3ccc4c(c3)OC(F)(F)O4)CC2)CC1 (centres undefined)	100%	39%	75%
CC(=O)N[C@H](C(=O)Nc1ccc(-c2ccc(-c3nc4cc(C(F)(F)F)ccc4[nH]3)s2)cc1)C(C)C	88%	61%	42%
CC(C)CCN1CCCN(Cc2ccc(C(=O)NCc3ccc(Cl)cc3)cc2)CC1.O=C(O)C(F)(F)F	84%	0%	16%
CCOCc1cnc(C)nc1NCC(=O)c1c(C)[nH]c2cc(C)ccc12.I	89%	76%	8%
CCCCCNc1ccnc2cc(Cl)ccc12	97%	99%	12%
CN1CCc2ccc(NC(=O)Nc3cccc(C(=O)c4ccccc4)c3)cc2C1	83%	16%	11%
Cc1ccc(NC(=O)Nc2ccc(Cl)cc2)cc1-c1ccc(C(=O)Nc2ccncc2)cc1	99%	63%	54%
COc1ccc2c(NN=Cc3ccccc3Cl)ccnc2c1	99%	46%	10%
O=S(=O)(Nc1cccc(CCN2CCCCC2CCN2CCCC2)c1)c1ccc(Oc2ccccc2)cc1 (centres undefined)	94%	1%	52%
CCc1cn2c3c(cc(C(=O)N[C@@H](Cc4ccccc4)[C@H](O)CNC(C)(C)c4cccc(OC)c4)cc13)N(C)S(=O)(=O)C2.O=CO	98%	99%	27%
Cl.NC(=O)c1sc(-n2cnc3ccc(OCC4CCNCC4)cc32)cc1OCc1ccccc1C(F)(F)F	100%	62%	18%
O=C(CCC1CCCC1)N(Cc1ccc(-c2ccc(CNCCc3ccccn3)cc2)cc1)CC1CCCCN1.O=C(O)C(F)(F)F (centres undefined)	95%	69%	32%
Br.N=C1N=C(N)NC2(CCCCC2)N1OCCCOc1cc(Cl)c(Cl)cc1Cl	94%	98%	62%
O=C(O)C(F)(F)F.c1cc(CN2CCN(CCN3CCOCC3)CC2)cc(-c2csc(-c3nc4ccccc4[nH]3)c2)c1	100%	99%	27%
Cc1cc(N(C)C)nc(Nc2ccc(NC(=O)c3c(F)cccc3Cl)cc2)n1	90%	36%	15%
CCn1c(-c2nonc2N)nc2c(-c3cccc(Cl)c3)ncc(OCCCNCc3cnc(C)nc3N)c21.O=C(O)C(F)(F)F	93%	48%	21%
CCOC(=O)CCCOc1c(OC)cc(Cc2cnc(N)nc2N)cc1OC	96%	7%	10%
COc1cccc(C(=O)NCc2cccs2)c1OCc1ccccc1	96%	0%	0%
C=CC[C@H](C[C@H](O)[C@H](Cc1ccccc1)NC(=O)c1ccc(-c2cccnn2)cc1)C(=O)NC1CCCCC1	83%	0%	2%
Br.CCC(ON1C(N)=NC(N)=NC1(C)C)c1ccc(Cl)cc1 (centres undefined)	91%	90%	68%
